# How the values were obtained:
# Experiment in all cases: DAPPL (digital affinity profiling via proximity ligation, sequencing); 10 mM Tris-HCl pH 7.5, 50 mM NaCl, 1 mM DTT, 4% glycerol, room temperature, 30 min; GST-TFs on glutathione beads, 16-mer random dsDNA library, 0.1% formaldehyde crosslink after washing; high values mean tight binding
# FLI1 = biological target: T1, FLI1 (Homo sapiens, UniProt Q01543 1-452); conditions: protein: recombinant; tags: N-terminal GST; dsDNA, one strand shown
# T1 sequence: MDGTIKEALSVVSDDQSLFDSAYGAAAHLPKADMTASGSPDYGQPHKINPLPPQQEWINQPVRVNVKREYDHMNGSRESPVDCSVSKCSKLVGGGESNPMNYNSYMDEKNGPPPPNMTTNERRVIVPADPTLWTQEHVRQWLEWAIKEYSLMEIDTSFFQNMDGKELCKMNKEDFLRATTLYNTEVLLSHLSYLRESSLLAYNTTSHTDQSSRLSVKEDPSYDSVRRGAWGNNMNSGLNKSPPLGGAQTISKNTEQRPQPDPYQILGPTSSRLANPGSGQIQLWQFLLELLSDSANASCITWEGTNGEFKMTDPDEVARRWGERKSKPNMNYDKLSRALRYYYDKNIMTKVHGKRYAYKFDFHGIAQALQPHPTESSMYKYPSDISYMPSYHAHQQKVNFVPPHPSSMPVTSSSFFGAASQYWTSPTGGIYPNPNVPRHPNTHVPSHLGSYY
# How it was run: (§1)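 GST fusions of human transcription factors were expressed in yeast and captured with glutathione beads. Once given DNA barcodes and pooled alongside a tag-only sample, they were incubated for 30 min at room temperature with 200 nmole of a random double-stranded 16-mer DNA library in Tris/NaCl/DTT/glycerol buffer, then washed, crosslinked (0.1% formaldehyde), proximity-ligated, PCR-amplified and sequenced on an Illumina NextSeq500. The binding signal of each hexamer is its read frequency for a factor divided by its frequency for the tag-only sample.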
# ELK1 = biological target: T2, ELK1 (Homo sapiens, UniProt P19419 1-428); conditions: protein: recombinant; tags: N-terminal GST; dsDNA, one strand shown
# T2 sequence: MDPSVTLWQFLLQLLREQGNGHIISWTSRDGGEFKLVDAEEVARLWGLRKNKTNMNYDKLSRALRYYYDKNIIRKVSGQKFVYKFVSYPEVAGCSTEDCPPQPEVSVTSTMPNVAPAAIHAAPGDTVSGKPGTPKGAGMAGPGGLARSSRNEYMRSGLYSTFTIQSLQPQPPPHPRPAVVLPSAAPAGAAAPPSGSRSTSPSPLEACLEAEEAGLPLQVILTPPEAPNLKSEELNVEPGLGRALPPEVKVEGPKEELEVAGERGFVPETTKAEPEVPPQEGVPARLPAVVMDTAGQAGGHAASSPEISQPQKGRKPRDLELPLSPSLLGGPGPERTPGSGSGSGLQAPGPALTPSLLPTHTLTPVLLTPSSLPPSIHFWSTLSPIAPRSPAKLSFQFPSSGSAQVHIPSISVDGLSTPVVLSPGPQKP
# How it was run: as §1
# GABPA = biological target: T3, GABPA (Homo sapiens, UniProt Q06546 1-454); conditions: protein: recombinant; tags: N-terminal GST; dsDNA, one strand shown
# T3 sequence: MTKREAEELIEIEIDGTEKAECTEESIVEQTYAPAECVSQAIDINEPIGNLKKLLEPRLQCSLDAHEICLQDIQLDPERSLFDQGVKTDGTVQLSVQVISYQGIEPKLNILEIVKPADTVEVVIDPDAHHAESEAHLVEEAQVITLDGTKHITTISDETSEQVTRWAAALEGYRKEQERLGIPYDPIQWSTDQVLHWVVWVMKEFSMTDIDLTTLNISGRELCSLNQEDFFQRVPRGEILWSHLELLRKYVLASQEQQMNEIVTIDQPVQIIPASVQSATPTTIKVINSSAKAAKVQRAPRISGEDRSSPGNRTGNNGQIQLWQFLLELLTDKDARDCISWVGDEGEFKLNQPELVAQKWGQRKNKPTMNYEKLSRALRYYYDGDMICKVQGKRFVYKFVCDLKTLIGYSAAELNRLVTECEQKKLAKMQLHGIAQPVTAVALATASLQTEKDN
# How it was run: as §1
# ERG = biological target: T4, ERG (Homo sapiens, UniProt P11308 1-479); conditions: protein: recombinant; tags: N-terminal GST; dsDNA, one strand shown
# T4 sequence: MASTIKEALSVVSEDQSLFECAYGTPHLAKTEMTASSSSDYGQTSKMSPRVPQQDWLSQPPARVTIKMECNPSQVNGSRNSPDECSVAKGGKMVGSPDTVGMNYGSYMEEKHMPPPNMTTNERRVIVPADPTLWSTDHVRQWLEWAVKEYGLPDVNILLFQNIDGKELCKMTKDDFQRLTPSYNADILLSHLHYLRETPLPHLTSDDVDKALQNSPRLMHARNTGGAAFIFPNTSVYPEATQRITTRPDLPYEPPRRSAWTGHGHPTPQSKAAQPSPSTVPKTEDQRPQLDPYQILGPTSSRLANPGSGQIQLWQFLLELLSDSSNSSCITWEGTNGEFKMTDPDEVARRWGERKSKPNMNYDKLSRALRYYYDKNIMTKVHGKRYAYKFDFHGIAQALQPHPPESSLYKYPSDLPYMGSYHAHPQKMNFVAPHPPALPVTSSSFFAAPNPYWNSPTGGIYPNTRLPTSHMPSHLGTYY
# How it was run: as §1
# ELF1 = ELF1 (Homo sapiens, UniProt P32519 1-619); conditions: protein: recombinant; tags: N-terminal GST; dsDNA, one strand shown
# ELF1, sequence (P32519 whole entry): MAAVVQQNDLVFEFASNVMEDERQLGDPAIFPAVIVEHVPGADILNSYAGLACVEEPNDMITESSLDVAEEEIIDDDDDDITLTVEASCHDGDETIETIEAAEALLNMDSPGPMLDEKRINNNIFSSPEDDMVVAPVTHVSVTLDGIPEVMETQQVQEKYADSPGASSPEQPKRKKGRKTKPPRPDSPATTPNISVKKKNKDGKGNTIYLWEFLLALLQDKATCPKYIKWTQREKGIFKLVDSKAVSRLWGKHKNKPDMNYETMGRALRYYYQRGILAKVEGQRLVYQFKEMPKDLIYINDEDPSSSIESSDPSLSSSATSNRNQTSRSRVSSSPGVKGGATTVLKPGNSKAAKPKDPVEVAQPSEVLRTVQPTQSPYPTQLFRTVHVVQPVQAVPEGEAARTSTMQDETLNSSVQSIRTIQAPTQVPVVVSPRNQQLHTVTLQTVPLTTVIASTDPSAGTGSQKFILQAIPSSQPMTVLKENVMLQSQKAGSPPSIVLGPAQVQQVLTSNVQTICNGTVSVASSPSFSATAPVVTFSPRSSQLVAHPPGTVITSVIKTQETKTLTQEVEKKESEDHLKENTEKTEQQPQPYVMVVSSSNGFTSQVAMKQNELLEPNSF
# How it was run: as §1
# EHF = biological target: T5, EHF (Homo sapiens, UniProt Q9NZC4 1-300); conditions: protein: recombinant; tags: N-terminal GST; dsDNA, one strand shown
# T5 sequence: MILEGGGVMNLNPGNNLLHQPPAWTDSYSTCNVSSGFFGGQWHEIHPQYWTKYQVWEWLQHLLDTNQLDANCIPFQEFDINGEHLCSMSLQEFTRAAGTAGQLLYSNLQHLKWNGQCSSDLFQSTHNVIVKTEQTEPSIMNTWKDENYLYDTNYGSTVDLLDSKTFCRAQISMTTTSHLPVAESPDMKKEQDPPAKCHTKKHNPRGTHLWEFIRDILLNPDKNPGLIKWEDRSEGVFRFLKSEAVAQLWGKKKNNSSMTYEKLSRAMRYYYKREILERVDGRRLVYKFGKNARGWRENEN
# How it was run: as §1
# SPI1 = SPI1 (Homo sapiens, UniProt P17947 1-270); conditions: protein: recombinant; tags: N-terminal GST; dsDNA, one strand shown
# How it was run: as §1
# SPIB = SPIB (Homo sapiens, UniProt Q01892 1-262); conditions: protein: recombinant; tags: N-terminal GST; dsDNA, one strand shown
# SPIB, sequence (Q01892 whole entry): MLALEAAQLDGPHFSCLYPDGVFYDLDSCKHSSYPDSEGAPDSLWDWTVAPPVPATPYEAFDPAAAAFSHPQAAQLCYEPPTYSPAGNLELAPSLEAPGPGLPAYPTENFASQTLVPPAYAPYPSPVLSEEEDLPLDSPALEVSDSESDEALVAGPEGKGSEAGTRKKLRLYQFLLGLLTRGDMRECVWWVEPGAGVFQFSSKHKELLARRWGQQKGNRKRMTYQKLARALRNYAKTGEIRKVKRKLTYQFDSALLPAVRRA
# How it was run: as §1
# ELK3 = biological target: T6, ELK3 (Homo sapiens, UniProt P41970 1-407); conditions: protein: recombinant; tags: N-terminal GST; dsDNA, one strand shown
# T6 sequence: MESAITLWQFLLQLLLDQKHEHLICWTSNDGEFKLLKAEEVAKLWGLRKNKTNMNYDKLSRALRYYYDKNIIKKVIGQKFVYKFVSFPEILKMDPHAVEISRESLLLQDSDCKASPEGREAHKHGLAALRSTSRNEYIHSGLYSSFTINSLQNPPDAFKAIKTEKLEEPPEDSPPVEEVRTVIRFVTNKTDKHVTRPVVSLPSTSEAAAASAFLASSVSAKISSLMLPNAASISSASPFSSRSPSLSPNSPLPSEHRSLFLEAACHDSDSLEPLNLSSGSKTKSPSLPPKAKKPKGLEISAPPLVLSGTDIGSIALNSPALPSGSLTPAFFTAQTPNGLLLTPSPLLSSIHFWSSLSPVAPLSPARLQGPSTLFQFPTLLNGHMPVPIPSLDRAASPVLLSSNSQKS
# How it was run: as §1
# FEV = biological target: T7, FEV (Homo sapiens, UniProt Q99581 1-238); conditions: protein: recombinant; tags: N-terminal GST; dsDNA, one strand shown
# T7 sequence: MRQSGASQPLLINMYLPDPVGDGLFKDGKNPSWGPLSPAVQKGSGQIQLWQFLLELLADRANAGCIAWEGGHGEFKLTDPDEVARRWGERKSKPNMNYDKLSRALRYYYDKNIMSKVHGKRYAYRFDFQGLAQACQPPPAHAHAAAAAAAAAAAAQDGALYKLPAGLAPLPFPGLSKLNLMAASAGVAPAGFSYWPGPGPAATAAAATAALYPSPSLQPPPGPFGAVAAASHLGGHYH
# How it was run: as §1
# ETV5 = ETV5 (Homo sapiens, UniProt P41161 1-510); conditions: protein: recombinant; tags: N-terminal GST; dsDNA, one strand shown
# ETV5, sequence (P41161 whole entry): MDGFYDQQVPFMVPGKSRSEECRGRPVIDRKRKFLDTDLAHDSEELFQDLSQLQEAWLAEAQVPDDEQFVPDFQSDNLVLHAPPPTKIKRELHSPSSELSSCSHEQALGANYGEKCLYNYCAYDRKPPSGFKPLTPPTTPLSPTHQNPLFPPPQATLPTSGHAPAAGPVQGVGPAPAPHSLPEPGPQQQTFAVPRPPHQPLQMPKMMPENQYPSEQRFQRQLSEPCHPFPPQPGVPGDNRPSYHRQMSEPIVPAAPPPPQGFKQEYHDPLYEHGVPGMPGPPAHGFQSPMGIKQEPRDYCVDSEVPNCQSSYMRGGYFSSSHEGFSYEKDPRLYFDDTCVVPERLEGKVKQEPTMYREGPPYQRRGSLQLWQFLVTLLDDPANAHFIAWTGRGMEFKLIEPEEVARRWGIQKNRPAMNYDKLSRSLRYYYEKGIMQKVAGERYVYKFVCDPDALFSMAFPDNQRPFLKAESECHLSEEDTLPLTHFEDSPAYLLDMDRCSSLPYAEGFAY
# How it was run: as §1
# HSF1 = HSF1 (Homo sapiens, UniProt Q00613 1-529); conditions: protein: recombinant; tags: N-terminal GST; chain copies: 3; dsDNA, one strand shown
# HSF1, sequence (Q00613 whole entry): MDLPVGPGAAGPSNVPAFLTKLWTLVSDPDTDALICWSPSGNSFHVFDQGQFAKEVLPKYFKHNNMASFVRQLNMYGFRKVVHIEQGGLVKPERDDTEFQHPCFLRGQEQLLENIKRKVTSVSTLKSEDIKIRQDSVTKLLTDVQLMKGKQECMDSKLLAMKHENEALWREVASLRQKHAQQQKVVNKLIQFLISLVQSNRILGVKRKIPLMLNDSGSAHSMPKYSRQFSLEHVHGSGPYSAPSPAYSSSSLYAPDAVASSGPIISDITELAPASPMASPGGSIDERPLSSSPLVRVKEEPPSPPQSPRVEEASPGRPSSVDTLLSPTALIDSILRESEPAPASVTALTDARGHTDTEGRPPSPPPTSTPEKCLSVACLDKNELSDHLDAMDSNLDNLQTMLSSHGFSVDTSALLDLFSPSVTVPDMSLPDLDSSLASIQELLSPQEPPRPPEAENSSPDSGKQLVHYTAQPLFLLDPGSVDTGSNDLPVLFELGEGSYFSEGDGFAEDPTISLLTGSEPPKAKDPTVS
# How it was run: as §1
# SPIC = biological target: T8, SPIC (Homo sapiens, UniProt Q8N5J4 1-248); conditions: protein: recombinant; tags: N-terminal GST; dsDNA, one strand shown
# T8 sequence: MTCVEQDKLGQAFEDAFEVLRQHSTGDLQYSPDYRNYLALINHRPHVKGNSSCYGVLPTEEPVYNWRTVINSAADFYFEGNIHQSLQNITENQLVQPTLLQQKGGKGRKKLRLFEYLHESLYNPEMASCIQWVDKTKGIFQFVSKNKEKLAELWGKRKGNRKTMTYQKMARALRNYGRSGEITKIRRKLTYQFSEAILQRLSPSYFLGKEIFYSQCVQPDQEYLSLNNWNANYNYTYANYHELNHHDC
# How it was run: as §1
# ELF4 = ELF4 (Homo sapiens, UniProt Q99607 1-663); conditions: protein: recombinant; tags: N-terminal GST; dsDNA, one strand shown
# ELF4, sequence (Q99607 whole entry): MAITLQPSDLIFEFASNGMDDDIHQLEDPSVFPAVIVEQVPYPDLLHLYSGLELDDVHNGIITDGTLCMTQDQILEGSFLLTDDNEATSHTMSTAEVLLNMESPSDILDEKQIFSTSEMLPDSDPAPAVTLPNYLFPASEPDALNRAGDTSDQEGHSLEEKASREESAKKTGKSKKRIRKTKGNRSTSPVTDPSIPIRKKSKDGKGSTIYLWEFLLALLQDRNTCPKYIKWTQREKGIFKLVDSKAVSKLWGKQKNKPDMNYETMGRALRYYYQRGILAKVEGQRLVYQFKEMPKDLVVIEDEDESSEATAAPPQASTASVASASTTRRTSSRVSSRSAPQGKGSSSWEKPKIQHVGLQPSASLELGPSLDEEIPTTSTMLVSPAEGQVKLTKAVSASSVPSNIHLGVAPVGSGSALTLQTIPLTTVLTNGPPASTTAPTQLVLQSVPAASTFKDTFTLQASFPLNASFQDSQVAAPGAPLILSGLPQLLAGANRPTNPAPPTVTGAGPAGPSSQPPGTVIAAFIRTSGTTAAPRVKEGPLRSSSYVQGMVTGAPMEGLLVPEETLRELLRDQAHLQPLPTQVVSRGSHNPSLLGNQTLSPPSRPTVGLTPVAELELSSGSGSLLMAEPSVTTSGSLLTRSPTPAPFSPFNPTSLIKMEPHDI
# How it was run: as §1
# ELK4 = biological target: T9, ELK4 (Homo sapiens, UniProt P28324-2 1-405); conditions: protein: recombinant; tags: N-terminal GST; dsDNA, one strand shown
# T9 sequence: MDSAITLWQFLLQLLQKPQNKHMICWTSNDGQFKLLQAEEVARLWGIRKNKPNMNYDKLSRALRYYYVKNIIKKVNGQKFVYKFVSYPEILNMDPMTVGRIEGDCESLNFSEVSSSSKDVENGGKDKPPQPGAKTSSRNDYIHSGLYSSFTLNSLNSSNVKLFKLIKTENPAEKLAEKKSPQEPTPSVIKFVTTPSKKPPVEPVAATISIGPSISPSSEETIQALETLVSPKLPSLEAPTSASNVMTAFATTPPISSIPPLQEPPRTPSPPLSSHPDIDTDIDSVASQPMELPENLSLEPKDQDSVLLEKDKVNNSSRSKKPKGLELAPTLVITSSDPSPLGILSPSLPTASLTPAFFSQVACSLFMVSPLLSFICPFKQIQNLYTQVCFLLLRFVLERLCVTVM
# How it was run: as §1
# ETV2 = biological target: T10, ETV2 (Homo sapiens, UniProt O00321 1-342); conditions: protein: recombinant; tags: N-terminal GST; dsDNA, one strand shown
# T10 sequence: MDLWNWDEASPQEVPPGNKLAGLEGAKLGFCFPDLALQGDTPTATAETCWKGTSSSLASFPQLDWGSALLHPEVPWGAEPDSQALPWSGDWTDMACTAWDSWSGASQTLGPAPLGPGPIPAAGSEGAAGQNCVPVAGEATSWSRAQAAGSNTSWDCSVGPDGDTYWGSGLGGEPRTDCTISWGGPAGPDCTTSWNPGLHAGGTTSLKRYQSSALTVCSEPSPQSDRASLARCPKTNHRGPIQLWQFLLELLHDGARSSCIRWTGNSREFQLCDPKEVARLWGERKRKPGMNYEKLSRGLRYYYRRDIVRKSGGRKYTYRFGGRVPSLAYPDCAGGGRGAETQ
# How it was run: as §1
# ELF3 = biological target: T11, ELF3 (Homo sapiens, UniProt P78545 1-371); conditions: protein: recombinant; tags: N-terminal GST; dsDNA, one strand shown
# T11 sequence: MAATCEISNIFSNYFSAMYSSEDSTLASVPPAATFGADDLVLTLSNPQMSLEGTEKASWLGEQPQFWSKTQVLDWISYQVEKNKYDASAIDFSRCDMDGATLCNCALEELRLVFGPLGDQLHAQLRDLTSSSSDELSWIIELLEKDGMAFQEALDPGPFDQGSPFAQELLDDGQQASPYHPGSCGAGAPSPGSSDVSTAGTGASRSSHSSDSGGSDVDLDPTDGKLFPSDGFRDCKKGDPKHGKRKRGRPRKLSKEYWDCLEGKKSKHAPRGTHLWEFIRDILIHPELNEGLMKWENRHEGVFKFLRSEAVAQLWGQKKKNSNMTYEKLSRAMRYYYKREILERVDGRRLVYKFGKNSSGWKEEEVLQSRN
# How it was run: as §1
# CRX = CRX (Homo sapiens, UniProt O43186 1-299); conditions: protein: recombinant; tags: N-terminal GST; dsDNA, one strand shown
# CRX, sequence (O43186 whole entry): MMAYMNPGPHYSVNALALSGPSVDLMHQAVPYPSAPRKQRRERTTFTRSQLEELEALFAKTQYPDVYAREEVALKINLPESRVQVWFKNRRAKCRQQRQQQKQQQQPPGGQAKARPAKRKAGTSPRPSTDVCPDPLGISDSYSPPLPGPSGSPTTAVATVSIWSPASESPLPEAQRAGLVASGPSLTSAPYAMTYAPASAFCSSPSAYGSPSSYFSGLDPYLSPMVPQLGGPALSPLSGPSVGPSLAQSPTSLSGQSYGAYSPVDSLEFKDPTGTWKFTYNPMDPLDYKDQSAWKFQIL
# How it was run: as §1
# ETV1 = ETV1 (Homo sapiens, UniProt P50549 1-477); conditions: protein: recombinant; tags: N-terminal GST; dsDNA, one strand shown
# ETV1, sequence (P50549 whole entry): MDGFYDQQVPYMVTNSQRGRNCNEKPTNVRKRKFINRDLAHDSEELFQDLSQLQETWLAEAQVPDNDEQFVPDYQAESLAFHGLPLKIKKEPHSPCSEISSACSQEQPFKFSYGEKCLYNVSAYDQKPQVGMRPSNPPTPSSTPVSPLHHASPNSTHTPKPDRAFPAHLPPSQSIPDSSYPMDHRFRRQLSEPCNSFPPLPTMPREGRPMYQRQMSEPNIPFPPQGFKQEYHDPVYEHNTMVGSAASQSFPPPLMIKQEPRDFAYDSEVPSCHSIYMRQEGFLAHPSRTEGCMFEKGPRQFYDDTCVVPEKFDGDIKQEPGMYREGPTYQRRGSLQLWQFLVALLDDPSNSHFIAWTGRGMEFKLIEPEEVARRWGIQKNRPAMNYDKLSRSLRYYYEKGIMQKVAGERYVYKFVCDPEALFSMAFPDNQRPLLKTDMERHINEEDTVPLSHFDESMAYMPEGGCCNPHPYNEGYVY
# How it was run: as §1
sequence,measurement,setting,value
ACGCTT,binding signal,FLI1,"1.4 fold enrichment (6-mer frequency, TF over GST control)"
same,binding signal,ELK1,"1.34 fold enrichment (6-mer frequency, TF over GST control)"
same,binding signal,GABPA,"1.37 fold enrichment (6-mer frequency, TF over GST control)"
same,binding signal,ERG,"1.33 fold enrichment (6-mer frequency, TF over GST control)"
same,binding signal,ELF1,"1.37 fold enrichment (6-mer frequency, TF over GST control)"
same,binding signal,EHF,"1.35 fold enrichment (6-mer frequency, TF over GST control)"
same,binding signal,SPI1,"1.23 fold enrichment (6-mer frequency, TF over GST control)"
same,binding signal,SPIB,"1.5 fold enrichment (6-mer frequency, TF over GST control)"
same,binding signal,ELK3,"1.44 fold enrichment (6-mer frequency, TF over GST control)"
same,binding signal,FEV,"1.4 fold enrichment (6-mer frequency, TF over GST control)"
same,binding signal,ETV5,"1.41 fold enrichment (6-mer frequency, TF over GST control)"
same,binding signal,HSF1,"1.22 fold enrichment (6-mer frequency, TF over GST control)"
same,binding signal,SPIC,"1.32 fold enrichment (6-mer frequency, TF over GST control)"
same,binding signal,ELF4,"1.43 fold enrichment (6-mer frequency, TF over GST control)"
same,binding signal,ELK4,"1.23 fold enrichment (6-mer frequency, TF over GST control)"
same,binding signal,ETV2,"1.28 fold enrichment (6-mer frequency, TF over GST control)"
same,binding signal,ELF3,"1.55 fold enrichment (6-mer frequency, TF over GST control)"
same,binding signal,CRX,"1.36 fold enrichment (6-mer frequency, TF over GST control)"
same,binding signal,ETV1,"1.39 fold enrichment (6-mer frequency, TF over GST control)"
